Sampled rows, rich in hits. Any-hit rate of the full collection: about 6.1%.
D1 PAM: Potentiators of Human D1 Dopamine Receptor: qHTS | D(1A) dopamine receptor (Homo sapiens), P21728 | HEK293 TREx D1 cells, calcium flux, dopamine EC20 potentiation | potentiation, % at 10 µM | 360,000 compounds, 0.036% hits; in the data active = potentiation above about 30%; also: 0% is about no effect
Target sequence (P21728 whole entry, looked up): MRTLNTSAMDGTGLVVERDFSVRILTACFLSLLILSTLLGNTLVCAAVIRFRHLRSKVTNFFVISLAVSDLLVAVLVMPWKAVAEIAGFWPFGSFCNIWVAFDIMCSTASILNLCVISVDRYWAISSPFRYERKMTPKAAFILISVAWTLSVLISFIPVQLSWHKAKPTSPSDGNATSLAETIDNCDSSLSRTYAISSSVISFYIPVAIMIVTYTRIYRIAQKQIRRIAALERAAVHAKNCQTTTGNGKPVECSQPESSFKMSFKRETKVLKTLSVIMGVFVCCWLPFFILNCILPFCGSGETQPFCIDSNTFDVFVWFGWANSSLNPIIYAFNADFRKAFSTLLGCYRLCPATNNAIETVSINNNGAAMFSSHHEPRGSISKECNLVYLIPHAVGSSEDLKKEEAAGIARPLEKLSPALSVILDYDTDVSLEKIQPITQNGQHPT
D1 antag: Antagonist of Human D 1 Dopamine Receptor: qHTS | D(1A) dopamine receptor (Homo sapiens), P21728 | HEK293 TREx D1 cells, calcium flux, dopamine EC80; active compounds read low | activity change, negative = inhibition, % at 10 µM | 360,000 compounds, 3.2% hits; in the data active = activity change below about -30%; also: % is scaled to controls: 0 for no effect and ±100 for the full control effect
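Using tetracycline-induced force-coupled D1 Hek293 cells and a calcium dye, signals were followed for 180 s after compound, then for 180 s after EC80 dopamine, to detect inhibitors.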
D1 agonist: Allosteric Agonists of the Human D1 Dopamine Receptor: qHTS; 360,000 compounds, 1% hits; D(1A) dopamine receptor (Homo sapiens), P21728; activation, % at 2 µM; HEK293 T-REx D1 cells, calcium flux, agonist mode; in the data active = activation above about 30%; also: 0% is about no effect
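Tetracycline-induced HEK293 TREx D1 cells, force-coupled to calcium signalling, were dye-loaded with a no-wash calcium kit. Compound was pin-added after a 10 s baseline. Fluorescence was read kinetically at 1 cycle/s for 180 s, with calcium rises flagged as agonism.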
ERG Ets-DNA blk: qHTS for Small Molecule Inhibitors of the ERG Ets/DNA interaction. Transcriptional regulator ERG (Homo sapiens), P11308. fluorescence polarization, His-ERG Ets domain / labelled DNA. Potency, µM (highest dose often 76.9 µM), for the others: at the top dose FP activity, negative = inhibition, actives largely listed as inhibitors. 370,000 compounds, 0.028% hits. AID 624246, 2012; active = well fitted inhibition curve with a large enough effect in the polarisation, with a control signal flat; the % refers to the polarisation;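 also: polarization taken with two DNA probes labelled with fluorescein and Texas red; potency is read from the fitted curve at half-maximal effect; % of control where 0% means no effect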
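His-tagged ERG Ets domain (1 uM in the protein solution; 300mM KCl, 50mM Tris-HCl, 1mM EDTA, 1mM DTT, pH 7.5) received compound, then a probe mix of 5 nM fluorescein-DNA and 100nM Texas-615-DNA. Fluorescence polarization was read for both dyes.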
DRD3 antagonist: qHTS of D3 Dopamine Receptor Antagonist: qHTS | max response, negative = inhibition, % | AID 652054, 2013 | D3R cells, DiscoveRx beta-arrestin luminescence, antagonist mode; active compounds read low | 360,000 compounds, 2.5% hits; in the data active = max response below about -50%; also: % is scaled to controls: 0 for no effect and ±100 for the full control effect
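Cells plated overnight at 1500 cells/well, then exposed to library compounds with dopamine controls for 90 minutes at 37 degrees C. DiscoveRx reagent added for 30–60 minutes at room temperature; luminescence read, quantitative HTS format.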
DRD3 agonist: qHTS of D3 Dopamine Receptor Agonist: qHTS; D(3) dopamine receptor (Homo sapiens), P35462; max activation, %; 410,000 compounds, 0.58% hits; D3R DiscoveRx beta-arrestin cells, luminescence, 90 min; in the data active = max activation above about 30%; also: 0% is about no effect
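Agonist mode: compounds and dopamine controls were applied to plated cells for 90 min at 37 degrees C after an overnight attachment at 1500 cells/well. Luminescent read-out followed 30 - 60 minutes at room temperature with DiscoveRx detection reagent.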
Active calls of the source: *; ? = inconclusive; . = no result shown; ! = a repeat was not active.

SMILES	D1 PAM	D1 antag	D1 agonist	ERG Ets-DNA blk	DRD3 antagonist	DRD3 agonist
COc1ccc(S(=O)(=O)N2CCOCC2)cc1Cl	-3.2	-2.5	7.0	.	-17.3	19.5
Cc1sc2nc(-c3cccnc3)[nH]c(=O)c2c1-c1ccccc1	-15.2	-48.7*	3.2	2.5%	4.2	13.3
CCCCN(C1CCS(=O)(=O)C1)S(=O)(=O)c1cccs1 (stereo not given)	-2.3	7.3	-1.3	7.0%	1.4	8.9
CCc1nc2c(OCC(=O)C(C)(C)C)cccn2c1N(C=O)CC(=O)N(C)C	.	.	.	.	-98.3*	-23.6
Cc1cccc(CN2CCSCC2)c1	-5.0	26.5	-0.2	-19.8%	14.3	-2.9
C[C@H]1CN([C@@H](C)CO)C(=O)c2cccc(NS(=O)(=O)c3ccc(F)cc3)c2O[C@H]1CN(C)S(=O)(=O)c1cn(C)cn1	.	.	.	1.9%	0.0	0.7
COc1ccc(C(CNS(=O)(=O)c2ccc(NC(C)=O)c(OC)c2)N2CCCC2)cc1 (stereo not given)	.	.	.	0.9%	-53.9*	-2.0
CN1CCN(c2ccc(-c3nc(-c4ccccc4)no3)cc2[N+](=O)[O-])CC1	-3.0	-37.5*	6.5	0.3%	.	-17.2
O=C(Cc1ccccc1)N1CCC(c2nc(-c3ccc(F)cc3)no2)CC1	-5.1	-10.7	15.9	2.2%	27.9	30.9*
Oc1ccc(N=Nc2ccc3c(c2)OCCO3)c2cccnc12	-1.9	109.3	23.1	-8.1%	?	17.5
CC1OC(O[C@H]2CC[C@]3(C)C4C=C[C@]56OC[C@@]7(CC[C@@H](C)[C@H](C)C75)[C@H](O)C[C@@]6(C)[C@]4(C)CC[C@H]3C2(C)C)C(OC2OC(CO)C(O)C(O)C2OC2OCC(O)C(O)C2O)C(O)C1O (stereo not given in full)	14.2	41.3	243.9*	.	.	.
CC(O)(c1ccccc1)c1nc(-c2csc3ccccc23)cs1 (stereo not given)	.	.	.	.	6.1	-1.1
OC(c1ccccc1)(c1ccccc1)C1CCN(CCCOc2ccc3c(c2)CCCC3)CC1	.	.	.	.	-16.7	5.1
CCN(CC)CCN1C(=O)/C(=C\c2ccc(Cl)c([N+](=O)[O-])c2)SC1=Nc1ccc(OC)cc1	-0.7	-13.0	1.0	-2.0%	-101.9*	-26.1
CCC(=O)N1c2ccc(S(=O)(=O)NCc3cccc(OC)c3)cc2CC1C (stereo not given)	1.8	-76.1*	18.2	0.8%	.	6.5
COc1cccc(CNC(=O)c2ccc3nc(CCc4ccccc4)oc3c2)c1OC	-2.5	-31.9*	48.3*	-1.6%	.	1.5
CC1(C)C2CCC1(CS(=O)(=O)N1CCOCC1)C(=O)C2 (stereo not given)	-1.6	-12.6	3.3	-1.2%	14.7	36.3*
Cc1ccccc1C(=O)Nc1ccc2c(c1)CCCN2C(=O)c1cccs1	-5.8	-37.4*!	5.3	-0.7%	3.6	3.8
Cn1c(-[n+]2c(-c3ccccc3)cc(-c3ccccc3)cc2-c2ccccc2)nc2c([N+](=O)[O-])cccc21	-8.2	-13.3	11.5	4.9%	-60.1*	-12.2
COCOc1cccc(CN2CCC(C)(Oc3ccc(C(C)=O)cc3)C2)c1 (stereo not given)	.	.	.	.	10.4	-6.1
COc1ccc(N(C)S(=O)(=O)c2cccc(C(=O)NCc3ccc(C)cc3)c2)cc1	-5.3	-31.8*	4.1	-13.3%	2.6	3.8
CCN1CCCC1CN(Cc1cc2ccc(C)cc2[nH]c1=O)C(=S)Nc1ccccc1C(=O)OC (stereo not given)	-1.1	-0.5	4.4	-11.4%	-64.8*	-11.2
Cc1cc(C)cc(NS(=O)(=O)c2cnc(Cl)c(Cl)c2)c1	-9.0	-2.1	2.4	-0.9%	?	4.3
CC(C)(C)N(Cc1ccccc1)C(=O)COC(=O)c1ccccc1SCC(=O)N1CCCC1	-5.5	-37.6*	0.0	-9.9%	32.3	5.4
Cc1ccc(NC(=O)CN2CCCN(Cc3cc(C)ccc3C)S2(=O)=O)c(Cl)c1	-0.6	1.6	5.1	6.5%	.	-2.3
SMILES	D1 PAM	D1 antag	D1 agonist	ERG Ets-DNA blk	DRD3 antagonist	DRD3 agonist
CCC(=O)NC(c1ccc(Cl)cc1Cl)c1ccc2cccnc2c1O (stereo not given)	0.3	1.5	1.8	23.8%	19.4	12.8
COc1ccc(C(=S)NCS(=O)(=O)c2ccc(C)cc2)cc1	-4.5	-35.3*	5.6	1.9%	-16.7	-4.6
Cc1ccc(NC(=O)NCC2CCN(Cc3cccc(Cl)c3)CC2)cc1Cl	-5.8	-22.3	9.6	-2.5%	-50.7*	-23.8
CC(=O)c1ccc(NC(=O)Cn2cnc(S(=O)(=O)N3CCCCC3)c2)cc1	-2.9	17.0	3.1	-2.1%	-8.9	3.1
O=C(NCCCN1CCc2ccccc2C1)C1CCN(S(=O)(=O)N2CCCC2)CC1	-9.6	2.3	-0.3	.	-79.8*	-27.9
COc1ccccc1CN1[C@@H](CC(=O)O)c2ccccc2S1(=O)=O	.	.	.	-3.1%	-53.6*	8.5
COc1ccc[nH]c1=O	-4.3	18.7	1.5	.	-4.8	5.3
COc1cc(/C=C2/SC(=S)N(Cc3ccccc3)C2=O)ccc1OS(C)(=O)=O	-2.9	-0.1	0.3	36.3%	-16.6	-6.7
Cc1ccccc1N(C(=O)c1ccco1)C(C(=O)NC1CCCC1)c1cccnc1 (stereo not given)	-4.7	9.1	-0.4	4.8%	3.1	-4.7
CSc1nsc(NC(=O)OCc2ccc(Cl)cc2)n1	-5.8	-36.4*	26.1	6.6%	-3.3	-4.0
O=C(NN1C(=O)/C(=C/c2ccc(O)cc2)SC1=S)c1ccccc1O	-1.8	-26.6	67.3*	113.5%	-5.8	-2.8
Cc1nc(C)c(C(=O)NCCC(c2ccccc2)c2ccccc2)o1	-1.4	-9.2	6.8	4.6%	4.9	-6.6
CCOC(=O)C1CCN(C(=O)CCNS(=O)(=O)c2cc(Br)cnc2N)CC1	-0.3	-3.0	2.3	-9.6%	0.8	3.6
COc1ccc(NC(=O)CN2CCC(C(=O)c3ccc(C)cc3)CC2)c(OC)c1	-8.5	-1.6	1.7	-13.3%	-71.0*	-19.0
CCC1=Nc2cc(C(=O)NCc3ccc(C)cc3)ccc2Sc2ccc(C)cc21	-5.1	16.8	2.8	0.2%	.	-13.4
CC(C)(C)C1CC=C2C(C#N)=C(N)C(C#N)(C#N)C(c3cccs3)C2C1 (stereo not given)	10.8	-5.7	2.4	.	.	.
Cc1ccc(S(=O)(=O)n2nc(-c3ccccc3)nc2NCc2ccc(Cl)cc2)cc1	0.1	-56.9*	4.5	5.7%	.	0.7
COc1ccc(CCNC(=O)Nc2ccc3c(c2)c(=O)n(C)n3CC=C(C)C)cc1OC	.	.	.	.	-15.1	2.9
C/C(=C\C(=O)c1ccc(Br)cc1)Nc1cccc(Cl)c1	.	.	.	-3.6%	-8.7	3.2

Source: PubChem
